Values joined by “and” are separate entries in the source; they are usually repeats but may differ in a detail not shown here. Equal values may be shown once. Records with an inconclusive call do not appear. A number with no mark means an inactive call. Calls come from the whole dose curve; as a rule, active = well fitted activation curve with a large enough effect; inconclusive = small, poorly fitted or top-dose-only effect; inactive = no such curve, though single readings can be large or run the other way.
target: Cellular tumor antigen p53 (Homo sapiens) (UniProt P04637); assay: Primary qHTS for small molecule compounds that upregulate eGFP-tagged delta133p53alpha (in N-terminal) cells. (AID 2060322); details: NCI-H358 eGFP-delta133p53alpha fluorescence, 24 h; activation: hits give high values;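 note: series mostly up to about 56 µM; 0% = DMSO vehicle and 100% = reference activator; nearly all actives have a fitted effect of over 75% in size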
How it was run: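 NCI-H358 cells pre-induced 24 h with 10 ng/ml doxycycline to express N-terminal eGFP-delta133p53alpha, then dosed 24 h at 37C without doxycycline; fixed, Hoechst-stained, GFP intensity by laser scanning cytometry, normalized to DMSO (0%) and 57.5 uM 5-azacytidine (100%).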

Chain of Cellular tumor antigen p53 (Homo sapiens) (P04637 whole entry, looked up): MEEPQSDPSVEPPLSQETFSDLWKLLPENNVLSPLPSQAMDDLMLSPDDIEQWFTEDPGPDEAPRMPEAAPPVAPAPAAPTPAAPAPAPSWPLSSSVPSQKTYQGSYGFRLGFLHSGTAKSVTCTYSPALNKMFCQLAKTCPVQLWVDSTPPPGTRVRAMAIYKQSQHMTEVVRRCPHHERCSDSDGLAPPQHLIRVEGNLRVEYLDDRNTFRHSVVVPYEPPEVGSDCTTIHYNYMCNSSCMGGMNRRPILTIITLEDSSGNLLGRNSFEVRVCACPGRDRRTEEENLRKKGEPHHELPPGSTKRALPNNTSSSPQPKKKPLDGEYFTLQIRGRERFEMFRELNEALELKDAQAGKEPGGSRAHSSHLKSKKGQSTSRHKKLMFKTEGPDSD

Compound | activation
Cc1ccnc2c1NC(=O)c1cccnc1N2C1CC1 | -6.69% and 7.43%
CNc1c2c(nn1C)CCCC2 | -18.4%
CN1CCN(CCCN2c3ccccc3Sc3ccc(S(=O)(=O)N(C)C)cc32)CC1 | 6.69%
